# “And” between values parts separate entries of the source, which are not always exact repeats. Equal entries are not always repeated. The campaign covered roughly 270,000 compounds. About 5,800 (2.1%) were called active. Not shown: some 16% with an inconclusive outcome. Calls follow the shape of the dose curve; as a rule, active = well fitted inhibition curve with a large enough effect; inconclusive = small, poorly fitted or top-dose-only effect; inactive = flat fitted curve, though single readings scatter. This excerpt belongs to a sample that is enriched for actives.
# Biological target: Microtubule-associated protein tau (Homo sapiens) (UniProt P10636)
# Test: qHTS for Inhibitors of Tau Fibril Formation, Thioflavin T Binding; also: nearly all actives have a fitted effect of over 55% in size
# Details: recombinant tau K18 P301L (four-repeat tau fragment), heparin-induced fibrillization, ThT fluorescence; series mostly up to 57.4 µM; activity, negative = inhibition: at the top concentration
# Source text: NIH Molecular Libraries Probe Production Network [MLPCN]
# NIH Chemical Genomics Center [NCGC]
# Assay Provider: Carlo Ballatore, University of Pennsylvania
# The microtubule-associated protein tau is an abundant protein in the axons of neurons that stabilizes microtubules. With its ability to modulate microtubule dynamics, tau contributes directly or indirectly, to key structural and regulatory cellular functions. Particularly important is the influence tau exerts on axonal transport, which allows signaling molecules, trophic factors and other essential cellular constituents to travel along the axons. Under pathological conditions, tau becomes sequestered into insoluble aggregates called neurofibrillary tangles. This phenomenon is believed to have pathological consequences by promoting axonal transport deficits that ultimately lead to synaptic dysfunction and neuronal loss. To identify inhibitors of tau aggregation, a heparin-induced tau fibril formation assay was used that employed a recombinantly expressed fragment of tau, K18 (Q242-E372), bearing a P301L mutation (Gustke et al. 1994; Hong et al. 1998). This assay monitors tau fibrillization by Thioflavin T (ThT) fluorescence.
# Gustke, N., B. Trinczek, et al. (1994). "Domains of tau protein and interactions with microtubules." Biochemistry 33(32): 9511-22.
# Hong, M., V. Zhukareva, et al. (1998).
# Li, W. and V. M. Lee (2006).
# von Bergen, M., S. Barghorn, et al. (2001). "Mutations of tau protein in frontotemporal dementia promote aggregation of paired helical filaments by enhancing local beta-structure." J Biol Chem 276(51): 48165-74.
# NCGC Assay Protocol Summary:
# For screening, 2 uL/well human K18 P301L (15 uM unlabeled and 0.24 uM Alexa 594-labeled tau, final concentrations) in reagent buffer (100 mM sodium acetate pH 7) was dispensed into black solid 1536-well plates (Grenier) using a solenoid-based dispenser. Following transfer of 23 nL compound or DMSO vehicle by a pin tool, 2 uL/well heparin (20 uM final concentration) in reagent buffer was added and the plate centrifuged 15 s at 1000 RPM. Plates were incubated 6 hr at 37 C and then 1 uL/well ThT (30 uM final concentration) was added. After a 1 hr ambient incubation, the plates were read by an Envision (Perkin Elmer) to monitor ThT fluorescence (450/8 nm excitation and 510/23 nm emission).
# Keywords: NIH Roadmap, MLPCN, MLI, MLSMR, NCGC, qHTS, tau, tauopathies, Alzheimer's disease, fibril, neurodegeneration, aggregation
# % is scaled to controls: 0 for no effect and ±100 for the full control effect; potency is read from the fitted curve at half-maximal effect.
# Microtubule-associated protein tau (Homo sapiens), sequence (P10636 561-689 P618L limits assumed): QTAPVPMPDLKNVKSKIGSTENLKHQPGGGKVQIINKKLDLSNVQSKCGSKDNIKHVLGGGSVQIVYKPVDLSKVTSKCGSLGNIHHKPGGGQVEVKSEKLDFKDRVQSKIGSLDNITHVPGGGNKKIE
Compound,Potency,"activity, negative = inhibition"
CC(C)Oc1cccc(C(=O)C2CCCN(C3CCOCC3)C2)c1 (stereo unspecified),–,-2.7% (inactive)
CO[C@@H]1C[C@@H](C[C@H]2CC[C@H](C)[C@@H]([C@@H](C)C(=O)O)O2)O[C@]2(O[C@](C)([C@H]3CC[C@@](C)(C4OC([C@H]5O[C@@](O)(CO)[C@H](C)C[C@@H]5C)C[C@@H]4C)O3)C[C@H]2C)[C@@H]1C (stereo partly specified),–,-8.15% (inactive)
CCN(CC)CCOC(=O)c1cc2cc(COC)ccc2o1,–,-8.09% (inactive)
CN1C2CC3CC1C(O3)C2O (stereo unspecified),–,1.06% (inactive)
COc1ccccc1-c1[se]c2ccccc2c1I,–,-17.5% [at 81.4 µM] (inactive)
c1cc2c(cc1CCNC1CCCCCC1)OCO2,–,-5.27% (inactive)
CC1(C)Cc2c(C#N)c(N3CCNCC3)nc(-c3ccco3)c2CS1,–,-10.8% (inactive)
O=C(NC(c1ccc(Cl)cc1)P(=O)(Oc1ccccc1)Oc1ccccc1)OCc1ccccc1 (stereo unspecified),–,-4.62% (inactive)
CN(C)c1nc(N(C)C)nc(N(C#N)CCCl)n1,–,-3.25% (inactive)
CCCCN1C2CCC1CC(OC(c1ccc(F)cc1)c1ccc(F)cc1)C2 (stereo unspecified),–,-17% (inactive)
CCOCCc1c(O)[nH]c(=S)[nH]c1=O,–,-5.42% (inactive)
CC/C(=N\NC(=O)c1ccccc1O)c1c(O)n(Cc2ccccc2)c(=O)[nH]c1=O,22.4 µM (active),–
CC(=O)c1c(O)c(C)c(O)c(Cc2c(O)c3c(c(C(=O)/C=C/c4ccccc4)c2O)OC(C)(C)C=C3)c1O,15.8 µM (active) and 17.8 µM (active) and 12.6 µM (active),–
CC1=CC(=O)C2=C(C)C[C@H](O)[C@H]3[C@H](C)C(=O)O[C@@H]3C12 (stereo partly specified),–,-2.24% (inactive)
O=C1NC(=O)C(CCc2ccccn2)(Cc2cccc(Cl)c2Cl)C(=O)N1c1ccc(Br)cc1 (stereo unspecified),–,-11.1% (inactive)
C[N+]1(C)CCOC(O)(c2ccc(-c3ccc(C4(O)C[N+](C)(C)CCO4)cc3)cc2)C1 (stereo unspecified),inactive,–
O=C(COc1ccc2ccccc2c1)N1CCN(Cc2ccncc2)CC1,–,-0.256% (inactive)
CCCCC/C=C\C/C=C\C/C=C\C/C=C\CCCCCC(=O)NCCO,inactive,–
Cc1nc2ccccn2c1P(=S)(N1CCCCC1)N1CCCCC1,–,-0.659% (inactive)
Cc1ccc(Cn2c(C)c3cnn(CC(=O)N4CCC5(CC4)OCCO5)c(=O)c3c2C)cc1,–,-2.65% (inactive)
NCCc1c[nH]c2ccc(O)cc12,inactive,–

Compound,Potency,"activity, negative = inhibition"
CC[C@@H]1CN2CC[C@@H]1C[C@H]2[C@H](O)c1ccnc2ccc(OC)cc12,–,-4.88% (inactive)
CN(C)CC1CCCCC1OC(=O)c1ccc(Cl)c(Cl)c1 (stereo unspecified),–,-7.82% (inactive)
COc1ccc2[nH]cc(CCNCc3ccc(Br)cc3)c2c1,–,-12% (inactive)
COC(=O)c1ccc2[se]c(CC3CCCCC3)c(I)c2c1,–,-9.2% (inactive)
COc1ccccc1N=Nc1c(O)[nH]c(=S)[nH]c1=O,12.6 µM (active),–
COC1CC(OC2CC[C@@]3(C=O)C4CC[C@]5(C)C(C6=CC(=O)OC6)CC[C@@]5(O)C4CC[C@]3(O)C2)OC(C)C1O (stereo partly specified),–,-5.76% (inactive)
CC(=O)c1c(O)c(C)c(O)c(Cc2c(O)c3c(c(C(=O)/C=C\c4ccccc4)c2O)OC(C)(C)C=C3)c1O,15.8 µM (active),–
Cc1cccc(N2C(=O)NC(=O)/C(=C\c3cnn(-c4ccccc4)c3)C2=O)c1,–,-18% (inactive)
O=c1oc2ccccc2c(O)c1C(c1ccccc1O)c1c(O)c2ccccc2oc1=O,–,-12.9% (inactive)
CCCN(C/C=C/I)C1CCc2ccc(O)cc2C1 (stereo unspecified),–,-11.2% (inactive)
CN1[C@@H]2CC[C@H]1CC(OC(=O)c1cc(Cl)cc(Cl)c1)C2 (stereo partly specified),–,-3.74% (inactive)
c1ccc2sc(SNC3CCCCC3)nc2c1,–,-14.2% (inactive)
CCOc1cccc(=NC2CCCCC2)c2c(C)[nH]c(C)c12,8.91 µM (active),–
Cc1cccc2c3c(ccc12)C1=C(C(=O)C3=O)C(C)CO1 (stereo unspecified),7.94 µM (active),–
Cc1ncsc1CCCl,inactive,–
COc1ccccc1N=C1SCCCN1C,–,-5.08% (inactive)
O=C(OCC1O[C@@H](OC(=O)c2cc(O)c(O)c(O)c2)[C@@H](OC(=O)c2cc(O)c(O)c(O)c2)[C@@H](OC(=O)c2cc(O)c(O)c(O)c2)[C@@H]1OC(=O)c1cc(O)c(O)c(O)c1)c1cc(O)c(O)c(O)c1 (stereo partly specified),11.2 µM (active),–
Cc1ccc(CN2CCCC(C(=O)c3ccc4c(c3)OCO4)C2)cc1C (stereo unspecified),–,-11.4% (inactive)
CCCCCCCCCCCCn1ccc(=N)cc1,–,1.75% (inactive)
CCCCC/C=C\C/C=C\C/C=C\C=C\[C@H](CCCC(=O)O)OO,inactive,–
N#CC(C#N)=Cc1cc(O)c(O)c([N+](=O)[O-])c1,10 µM (active) and 17.8 µM (active),–

Compound,Potency,"activity, negative = inhibition"
CCOC(=O)C1(CCc2ccccc2)CCN(Cc2ccco2)CC1,–,-5.91% (inactive)
CCC(C)n1c(O)c(/C=N/Nc2nc3c(c(=O)n(C)c(=O)n3C)n2C)c(=O)[nH]c1=S (stereo unspecified),11.2 µM (active),–
CC[C@]1(O)C(=O)OCc2c1cc1n(c2=O)Cc2cc3ccccc3nc2-1,–,-4.8% (inactive)
COc1c(O)ccc2c1-c1c3c(cc4c1C(C2)N(C)CC4)OCO3 (stereo unspecified),–,-14% (inactive)
COC(=O)N(c1ccc(OC)cc1)P1(=S)OCCC(C)O1 (stereo unspecified),28.2 µM (active),–
CN1CCN(Cc2ccc(OC(F)(F)F)cc2)CC1,–,-11.3% (inactive)
O=C(OCCN1CCOCC1)C1(c2ccccc2)CCCC1,–,-3.29% (inactive)
C=CCN1CCC2(C)c3cc(O)ccc3CC1[C@@H]2C (stereo partly specified),–,15.8% (inactive)
O=C1NC(=O)N(c2ccccc2)C(=O)/C1=C/c1ccc([N+](=O)[O-])s1,14.1 µM (active),–
CC(=O)Oc1ccccc1C(=O)Nc1ncc([N+](=O)[O-])s1,11.2 µM (active),–
N[C@@H](Cc1c[nH]c2ccccc12)c1nnc(SCc2c(F)cccc2Cl)o1,–,-19.7% (inactive)
O=C(O)C1C2CCC(O2)C1C(=O)O (stereo unspecified),–,-15.8% (inactive)
CN(C)[C@@H]1C(=O)C(C(N)=O)=C(O)[C@@]2(O)C(=O)C3=C(O)c4c(O)cccc4[C@@](C)(O)C3CC12 (stereo partly specified),–,-9.02% (inactive)
CCC(=NCc1ccco1)c1c(O)n(Cc2ccccc2)c(=O)[nH]c1=O,–,1.59% (inactive)
COc1cccc(N2C(=O)NC(=O)/C(=C\c3ccc([N+](=O)[O-])s3)C2=O)c1,14.1 µM (active),–
CCC(=NCCc1ccccc1)c1c(O)n(C2CCCCC2)c(=O)[nH]c1=O,–,-25.8% (inactive)
Cc1ccc2c(c1)=C/C(=C\c1c(O)[nH]c(=O)[nH]c1=O)C(=O)N=2,–,8.7% (inactive)
CC[N+](C)(CC)CCC[n+]1c(-c2ccccc2)c2cc(N)ccc2c2ccc(N)cc21,1.26 µM (active),–
CCCCCCCCc1[se]c2ccccc2c1Br,–,-14.5% [at 81.4 µM] (inactive)
